Data: PubChem BioAssay (NCATS)
Results filed as inconclusive are left out. A call without a number means that no potency is given here. The source made the active and inactive calls. Unless noted, calls follow the shape of the dose curve; as a rule, active = well fitted curve in the direction sought with a large enough effect; inconclusive = small, poorly fitted or top-dose-only effect, or another doubt; inactive = no such curve, though single readings can be large; an effect the other way counts as inactive or inconclusive.

Key:
[1] = target: Pyruvate kinase PKM (Homo sapiens) (UniProt P14618); assay: qHTS Assay for Activators of Human Muscle Pyruvate Kinase (AID 954; active = well fitted curve in the direction sought with a large enough effect, not every such curve was filed as active)
Method in brief: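 ATP production by PKM2 detected via luciferase luminescence after 1 h room-temperature reaction (0.1 nM enzyme, PEP at Km 0.5 mM, ADP 0.1 mM, pH 7.2 imidazole buffer). Inhibition scaled to no-enzyme control; activation referenced to 0.3 nM enzyme wells.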

[2] = MultiTox-Fluor Cytotoxicity Assay - LYMP1-002 - Live Cells (AID 955);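 also: cells exposed to compound for 16 hours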
Method in brief: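 In this qHTS viability format, lymphoblastoid cells (LYMP1-002, human) received compound for 16 hr at 37 C. Fluorogenic GF-AFC cleavage by viable cells was detected at 405/510 nm after 1 h at room temperature.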

[3] = target: Pyruvate kinase (Leishmania mexicana) (UniProt Q27686); assay: qHTS Validation Assay for Activators of Leishmania Mexicana Pyruvate Kinase (AID 959)
Method in brief: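 Compounds are tested as eight-point concentration series. Reactions contain 0.2 nM LmPYK E451W, 0.5 mM PEP, 0.1 mM ADP, 7 mM MgCl2 and 50 mM KCl at pH 7.2, run 1 h at room temperature, then read by PKLight luminescence.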

[4] = MultiTox-Fluor Cytotoxicity Assay - LYMP1-003 - Dead Cells (AID 961); also: nearly all actives have a fitted effect of over 70% in size; also: potency is read from the fitted curve at half-maximal effect
Method in brief: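 Dead-cell protease release, detected as bis-AAF-R110 fluorescence at 485/520 nm, was measured in LYMP1-003 cells after 16 h compound treatment at 37 C. AC50 values came from Hill-modeled qHTS curves normalized to DMSO (0%) and 15 uM tetraoctylammonium bromide (100%).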

[5] = Cell Viability - LYMP2-003 (AID 965);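 also: cells exposed to compounds for 24 h before reading; nearly all actives have a fitted effect of over 50% in size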
Method in brief: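 Seed 2500 lymphoblastoid cells/well; incubate 5 hr, 37 C; add compounds; incubate 24 hr, 37 C; add CellTiter-Glo, 30 min RT; read luminescence. AC50 from Hill fit.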

[6] = Cell Viability - LYMP2-004 (AID 966);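 also: cells exposed to compound for 24 h; nearly all actives have a fitted effect of over 65% in size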
Method in brief: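 Viable-cell number estimated from ATP luminescence (CellTiter-Glo) in 2500 human lymphoblastoid cells/well after 24 hr at 37 C with compound. AC50 fitted to the standard Hill equation.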

[7] = MultiTox-Fluor Cytotoxicity Assay - LYMP1-002 - Dead Cells (AID 960); also: nearly all actives have a fitted effect of over 60% in size; also: potency is read from the fitted curve at half-maximal effect
Method in brief: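 Concentration-dependent increases in membrane-leaked protease activity are quantified in LYMP1-002 cells after 16 hr treatment; values are normalized against DMSO and tetraoctylammonium bromide (15 uM) controls and AC50 derived by Hill modeling.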

[8] = Cell Viability - LYMP1-003 - Assay at 24 hr (AID 963)
Method in brief: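 The lymphoblastoid line was treated with titrated compounds for 24 hours, and viable cell number estimated from luciferase-based ATP luminescence.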

[9] = Cell Viability - LYMP1-003 - Assay at 40 hr (AID 964); also: nearly all actives have a fitted effect of over 60% in size; also: potency is read from the fitted curve at half-maximal effect
Method in brief: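 Acute toxicity is scored as a concentration-dependent loss of intracellular ATP in LYMP1-003 cells (2500/well, complete medium) after 40 hr at 37 C, measured by CellTiter-Glo luminescence; AC50 values derive from standard Hill modelling.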

[10] = target: Pyruvate kinase PKM (Homo sapiens) (UniProt P14618); assay: qHTS Assay for Inhibitors of Human Muscle Pyruvate Kinase (AID 958); conditions: purified human PKM enzyme activity
Method in brief: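 Enzyme was run at intermediate activity so both inhibitors and activators could be detected. ATP formed from ADP and PEP by 0.1 nM human PKM2 during a 1 h room-temperature incubation was quantified by coupled luciferase luminescence.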

Sequence of Pyruvate kinase PKM (Homo sapiens) (P14618 whole entry, looked up): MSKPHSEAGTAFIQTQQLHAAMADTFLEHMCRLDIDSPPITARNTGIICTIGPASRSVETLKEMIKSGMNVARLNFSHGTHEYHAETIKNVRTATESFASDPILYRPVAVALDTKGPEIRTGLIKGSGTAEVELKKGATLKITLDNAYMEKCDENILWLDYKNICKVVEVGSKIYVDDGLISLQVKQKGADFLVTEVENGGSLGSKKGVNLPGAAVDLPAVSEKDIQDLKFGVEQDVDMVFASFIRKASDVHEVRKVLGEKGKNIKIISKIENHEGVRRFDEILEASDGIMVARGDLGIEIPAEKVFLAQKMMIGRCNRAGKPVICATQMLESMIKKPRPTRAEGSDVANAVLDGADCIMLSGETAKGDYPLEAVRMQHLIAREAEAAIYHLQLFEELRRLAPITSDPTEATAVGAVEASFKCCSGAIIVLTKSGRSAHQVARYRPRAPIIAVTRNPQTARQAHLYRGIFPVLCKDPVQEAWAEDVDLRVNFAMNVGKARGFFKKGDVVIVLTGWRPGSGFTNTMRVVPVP
Sequence of Pyruvate kinase (Leishmania mexicana) (Q27686 2-499 E452W): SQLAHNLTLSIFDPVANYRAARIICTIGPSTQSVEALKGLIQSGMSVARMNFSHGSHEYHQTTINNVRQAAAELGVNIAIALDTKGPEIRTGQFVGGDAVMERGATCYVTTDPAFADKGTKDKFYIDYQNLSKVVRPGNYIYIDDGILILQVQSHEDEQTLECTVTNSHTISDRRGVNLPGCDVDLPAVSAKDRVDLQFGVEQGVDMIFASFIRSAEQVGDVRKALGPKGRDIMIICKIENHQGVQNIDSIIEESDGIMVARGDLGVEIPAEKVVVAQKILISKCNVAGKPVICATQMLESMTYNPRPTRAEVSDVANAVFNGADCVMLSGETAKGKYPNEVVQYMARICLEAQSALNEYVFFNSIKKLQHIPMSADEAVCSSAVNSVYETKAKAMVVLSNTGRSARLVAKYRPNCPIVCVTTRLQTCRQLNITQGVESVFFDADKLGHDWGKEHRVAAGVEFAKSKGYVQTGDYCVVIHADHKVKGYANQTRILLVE

Question: For `CCCCNc1c(C(=O)OCC)c(C)nc2c1cnn2CC`, which outcome [1] is on record?
Answer: inactive

Question: Which outcome [1] does the source give for `CN1CCN(CC(=O)N2c3ccccc3C(=O)Nc3cccnc32)CC1` here?
Answer: inactive

Question: For `CCCN(CCC)CCc1cccc2c1CC(=O)N2`, which outcome [1] is on record?
Answer: inactive

Question: Which outcome [1] does the source give for `Cc1nc2c([nH]1)c(=O)n(C)c(=O)n2Cc1ccco1` here?
Answer: inactive

Question: With `O=C1NCN(c2ccccc2)C12CCN(CCCC(c1ccc(F)cc1)c1ccc(F)cc1)CC2` as the molecule, how does the outcome [1] read?
Answer: inactive

Question: Which outcome [1] does the source give for `CN(C)CCCN1c2ccccc2Sc2ccc(C(F)(F)F)cc21` here?
Answer: inactive

Question: For `O=C(CCCN1CCC(O)(c2cccc(C(F)(F)F)c2)CC1)c1ccc(F)cc1`, which outcome [1] is on record?
Answer: inactive

Question: Which outcome [1] does the source give for `CCN(CC)CCNC(=O)c1cc(S(C)(=O)=O)ccc1OC` here?
Answer: inactive

Question: Which outcome [1] does the source give for `CC[N+](C)(C)c1cccc(O)c1` here?
Answer: inactive

Question: With `CCCCNc1ccc(C(=O)OCCN(C)C)cc1` as the molecule, how does the outcome [1] read?
Answer: inactive

Question: For `c1cnc(N2CCN(Cc3ccc4c(c3)OCO4)CC2)nc1`, which outcome [1] is on record?
Answer: inactive

Question: Which outcome [1] does the source give for `C[C@H](CS)C(=O)N1CCC[C@H]1C(=O)O` here?
Answer: inactive

Question: For `O=C(O)CCCCCCCC(=O)O`, which outcome [1] is on record?
Answer: inactive

Question: With `FC(F)(F)c1ccccc1-n1ccnc1` as the molecule, how does the outcome [1] read?
Answer: inactive

Question: For `CN(C)CCOC(=O)COc1ccc(Cl)cc1`, which outcome [1] is on record?
Answer: inactive

Question: Which outcome [1] does the source give for `CC(=O)Nc1nnc(S(N)(=O)=O)s1` here?
Answer: inactive

Question: Which outcome [1] does the source give for `Brc1c(NC2=NCCN2)ccc2nccnc12` here?
Answer: inactive

Question: With `Cc1ccc(=O)n(-c2ccccc2)c1` as the molecule, how does the outcome [1] read?
Answer: inactive

Question: With `CCOC(=O)c1cnc2c(cnn2CC)c1NN=C(C)C` as the molecule, how does the outcome [1] read?
Answer: inactive

Question: For `NC(N)=NC(=O)Cc1c(Cl)cccc1Cl`, which outcome [1] is on record?
Answer: inactive

Question: For `O=C(O)CP(=O)(O)O`, which outcome [1] is on record?
Answer: inactive

Question: Which outcome [1] does the source give for `CCN(CC)CCOCCOC(=O)C1(c2ccccc2)CCCC1` here?
Answer: inactive

Question: With `CCO/C([O-])=N/c1c[n+](N2CCOCC2)no1` as the molecule, how does the outcome [1] read?
Answer: inactive

Question: With `O=C(O)CN(CCN(CC(=O)O)CC(=O)O)CCN(CC(=O)O)CC(=O)O` as the molecule, how does the outcome [1] read?
Answer: inactive

Question: Which outcome [1] does the source give for `CCc1cccc(N(C)C(N)=Nc2cccc3ccccc23)c1` here?
Answer: inactive

Question: For `CN(C)C(=O)Oc1cccc([N+](C)(C)C)c1`, which outcome [1] is on record?
Answer: inactive

Question: With `CCN(CC)CCNC(=O)c1ccc(NC(C)=O)cc1` as the molecule, how does the outcome [1] read?
Answer: inactive

Question: Which outcome [1] does the source give for `CCNC(=O)N1CCN(CCCC(c2ccc(F)cc2)c2ccc(F)cc2)CC1` here?
Answer: inactive

Question: For `Nc1nc(N)c2nc(-c3ccccc3)c(N)nc2n1`, which outcome [1] is on record?
Answer: inactive

Question: And the outcome [2]?
Answer: inactive

Question: And the outcome [3]?
Answer: inactive

Question: And the Potency [4]?
Answer: inactive

Question: What about the Potency [5] of the same molecule?
Answer: inactive

Question: And the Potency [6]?
Answer: inactive

Question: Which outcome [1] does the source give for `CN=C(NC#N)NCCSCc1nc[nH]c1C` here?
Answer: inactive

Question: And the outcome [2]?
Answer: inactive

Question: What about the Potency [7] of the same molecule?
Answer: inactive

Question: And the Potency [4]?
Answer: inactive

Question: And the outcome [8]?
Answer: inactive

Question: What about the Potency [9] of the same molecule?
Answer: inactive

Question: And the Potency [5]?
Answer: inactive

Question: And the Potency [6]?
Answer: inactive

Question: Which results are given for `COc1ccc(CN(CCN(C)C)c2ccccn2)cc1`?
Answer: outcome [1]: inactive; outcome [2]: inactive; Potency [7]: inactive; Potency [4]: inactive; outcome [8]: inactive; Potency [9]: inactive; Potency [5]: inactive; Potency [6]: inactive

Question: With `CN(C)C(=O)Oc1ccc[n+](C)c1` as the molecule, how does the outcome [1] read?
Answer: inactive

Question: Which results are given for `C[n+]1cc2c3c(ccc2c2ccc4cc5c(cc4c21)OCO5)OCO3`?
Answer: outcome [1]: inactive; Potency [10]: 10 µM (active); outcome [3]: inactive

Question: For `O=C1CC2(CCCC2)CC(=O)N1CCCCN1CCN(c2ncccn2)CC1`, which outcome [1] is on record?
Answer: inactive

Question: With `CCN(CC)CC(=O)Nc1c(C)cccc1C` as the molecule, how does the outcome [1] read?
Answer: inactive

Question: With `CN(C)CC/C=C1\c2ccccc2COc2ccccc21` as the molecule, how does the outcome [1] read?
Answer: inactive

Question: What does the source list for `NC(=Nc1ccccc1)Nc1ccccc1`?
Answer: outcome [2]: inactive; Potency [7]: inactive; Potency [4]: inactive; outcome [8]: inactive; Potency [9]: inactive; Potency [5]: inactive; Potency [6]: inactive

Question: Which results are given for `COC(=O)[C@H]1[C@H]2C[C@@H]3c4[nH]c5cc(OC)ccc5c4CCN3C[C@H]2C[C@@H](OC(=O)c2cc(OC)c(OC)c(OC)c2)[C@@H]1OC`?
Answer: outcome [1]: inactive; Potency [7]: 31.6 µM (active); Potency [4]: 50.1 µM (active); Potency [9]: 39.8 µM (active)

Question: With `CCN1CCc2nc(N)oc2CC1` as the molecule, how does the outcome [1] read?
Answer: inactive

Question: For `COC(=O)[C@@H](N)Cc1ccc(O)c(O)c1`, which outcome [1] is on record?
Answer: inactive

Question: Which outcome [1] does the source give for `NC(=O)N1c2ccccc2C=Cc2ccccc21` here?
Answer: inactive

Question: And the outcome [2]?
Answer: inactive

Question: And the Potency [7]?
Answer: inactive

Question: And the Potency [4]?
Answer: inactive

Question: What about the outcome [8] of the same molecule?
Answer: inactive

Question: What about the Potency [9] of the same molecule?
Answer: inactive

Question: What about the Potency [5] of the same molecule?
Answer: inactive

Question: And the Potency [6]?
Answer: inactive

Question: Which outcome [1] does the source give for `CCn1cc(C(=O)O)c(=O)c2cc3c(cc21)OCO3` here?
Answer: inactive

Question: For `CNCCCN1c2ccccc2CCc2ccccc21`, which outcome [1] is on record?
Answer: inactive

Question: For `CCCCNC(=O)NS(=O)(=O)c1ccc(C)cc1`, which outcome [1] is on record?
Answer: inactive

Question: What about the outcome [2] of the same molecule?
Answer: inactive

Question: And the Potency [7]?
Answer: inactive

Question: And the Potency [4]?
Answer: inactive

Question: And the outcome [8]?
Answer: inactive

Question: And the Potency [9]?
Answer: inactive

Question: What about the Potency [5] of the same molecule?
Answer: inactive

Question: What about the Potency [6] of the same molecule?
Answer: inactive

Question: What does the source list for `O=c1[nH]c(=O)n([C@H]2C[C@H](O)[C@@H](CO)O2)cc1Br`?
Answer: outcome [1]: inactive; outcome [2]: inactive; Potency [7]: inactive; Potency [4]: inactive; outcome [8]: inactive; Potency [9]: inactive; Potency [5]: inactive; Potency [6]: inactive

Question: With `COc1cc(C(=O)OCCCN2CCCN(CCCOC(=O)c3cc(OC)c(OC)c(OC)c3)CC2)cc(OC)c1OC` as the molecule, how does the outcome [1] read?
Answer: inactive

Question: Which outcome [1] does the source give for `Cc1ccc(Cl)c(Nc2ccccc2C(=O)O)c1Cl` here?
Answer: inactive

Question: With `C[C@]12C=CC(=O)C=C1CC[C@H]1[C@@H]3C[C@@H](O)[C@](O)(C(=O)CO)[C@@]3(C)C[C@H](O)[C@@]12F` as the molecule, how does the outcome [1] read?
Answer: inactive
